Experimental data reported in the supplement of paper PMC6555819.

Columns and labels:
Assay in all cases: PBM binding z-score (relative to random genomic background probes); higher = stronger binding; sequences stand for … in GC…GCGATTGACAGCGTAGAATGAAGG
[1] = system: PPARg:RXRa DBDmut IVT, anti-RXR (DBD mutation: RXRa K156A/R161A, NR concentration 270 nM, RXRa partner concentration 90 nM)
Summary of the method: (§1)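 Ligand-free nuclear receptor dimers were bound for 1 h to custom Agilent 4×180K protein-binding microarrays. Detection used antibodies against each partner (one per run). Binding z-scores rest on regression-normalized fluorescence, with random background probes as the reference.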

[2] = system: PPARg:RXRa IVT, anti-PPARg (NR concentration 270 nM, RXRa partner concentration 90 nM)
Summary of the method: as §1

[3] = system: PPARg homodimer (NR concentration 180 nM)
Summary of the method: as §1

[4] = system: PXR:RXRa (NR concentration 270 nM, RXRa partner concentration 90 nM)
Summary of the method: as §1

[5] = system: PXR homodimer (NR concentration 270 nM)
Summary of the method: as §1

[6] = system: RARa:RXR (NR concentration 270 nM, RXRa partner concentration 90 nM)
Summary of the method: as §1

[7] = system: RARa homodimer (NR concentration 270 nM)
Summary of the method: as §1

[8] = system: RARb:RXRa (NR concentration 270 nM, RXRa partner concentration 90 nM)
Summary of the method: as §1

[9] = system: RARb homodimer (NR concentration 270 nM)
Summary of the method: as §1

[10] = system: RARg:RXRa (NR concentration 270 nM, RXRa partner concentration 90 nM)
Summary of the method: as §1

[11] = system: RARg homodimer (NR concentration 270 nM)
Summary of the method: as §1

[12] = system: RXRa DBDmut IVT, anti-RXR (DBD mutation: RXRa K156A/R161A, NR concentration 90 nM)
Summary of the method: as §1

[13] = system: RXRa homodimer (NR concentration 180 nM)
Summary of the method: as §1

[14] = system: THRa:RXRa (NR concentration 90 nM, RXRa partner concentration 90 nM)
Summary of the method: as §1

[15] = system: THRa homodimer (NR concentration 90 nM)
Summary of the method: as §1

[16] = system: VDR homodimer (NR concentration 270 nM)
Summary of the method: as §1

Sequence	PBM binding z-score [1]	PBM binding z-score [2]	PBM binding z-score [3]	PBM binding z-score [4]	PBM binding z-score [5]	PBM binding z-score [6]	PBM binding z-score [7]	PBM binding z-score [8]	PBM binding z-score [9]	PBM binding z-score [10]	PBM binding z-score [11]	PBM binding z-score [12]	PBM binding z-score [13]	PBM binding z-score [14]	PBM binding z-score [15]	PBM binding z-score [16]
CTATCTAGGTTAAGGGGGTCATTCAGTTTGAAAG	7.65	7.5	4.89	6	13.2	6.07	2.58	3.68	3.94	5.18	4.36	2.55	5.74	3.91	2.14	7.21
CCGTGTAGGTTACGAGGGGGCATTCAGTGCGAAT	3.52	4.85	2.84	5.31	7.2	3.23	1.33	2.47	2.58	3.76	3.23	1.74	2.46	4.03	1.23	3.94
CCGAGTCGGTTACGAGGGGGCATTCAGTGCGAAT	0.193	0.806	0.506	2.86	5.49	1.77	0.0912	1.12	1.4	1.66	1.41	0.587	0.76	2.35	0.015	3.2
CCGAGTAGGTTACGAGGGGGCATTGAGTGCGAAT	4.78	4.42	1.95	5.05	8.74	2.91	0.485	2.02	1.96	3.29	2.3	1.46	2.21	3.98	0.378	3.76
CCGAGTAGGTTACGAGGGGGCATACAGTGCGAAT	4.86	4.23	2.45	4.27	2.55	3.03	1.01	2.15	2.29	3.21	2.68	1.2	2.14	3.61	0.618	2.68
TCGAGTAGGTTACGGGGGCACTCAGGGATGAAGA	4.71	6.2	2.56	2.71	0.594	3.05	-0.263	2.65	2.3	3.39	2.3	1.2	2.84	3.4	1.09	1.68
TGGAGTAGGTTACGGGGGCATTCAGGGATGAAGA	6.12	7.33	3.02	3.97	3.87	3.46	1.99	3.1	2.94	3.75	3.39	2.16	2.83	4.11	2.48	3.94
CCGAGTAGGTTACGAGGGGGCATTCCGTGCGAAT	4.52	4.42	1.68	4.37	0.912	2.94	0.747	2	1.89	3.09	2.37	1.01	2.12	3.56	0.446	2.75
TCGAGTTGGTTACGGGGGCATTCAGGGATGAAGA	2.18	3.75	1.79	3.22	3.31	2.3	0.444	1.97	1.6	2.49	1.71	2.61	1.89	3.74	1.87	4.57
CAGAGTAGGTTACGAGGGGGCATTCAGTGCGAAT	5.73	5.83	1.94	4.86	6.24	2.83	1.21	2.45	2.26	3.13	2.84	1.78	2.2	3.68	1.15	4.2
TCCAGTAGGTTACGGGGGCATTCAGGGATGAAGA	5.86	6.84	2.22	3.68	1.9	3.51	0.616	2.97	2.45	3.99	3.38	2.49	3.03	3.96	1.63	3.69
CCGAGTAGGTTACGAGGTGGCATTCAGTGCGAAT	4.75	3.92	0.24	0.618	-0.0659	0.472	-0.0316	1.03	0.473	0.479	0.466	0.226	0.697	0.837	-0.2	0.0157
CCGAGTAGGTTACGAGGGGGTATTCAGTGCGAAT	4.05	4.17	1.24	2.91	0.693	1.99	0.377	1.51	1.15	1.98	1.63	0.847	1.17	2.6	0.46	1.11
TCGAGTAGGGTACGGGGGCATTCAGGGATGAAGA	4.21	5.82	1.54	3.3	1.96	2.86	0.475	2.37	1.81	2.33	1.97	2.6	1.67	4.02	1.48	3.8
